Screens as filed in PubChem.
LASV entry inh: blocks Lassa virus binding to or entry into cells. Lassa virus pseudotype entry inhibition, cell reporter. Potency, µM (top dose mostly 37.9 µM), without a hit: top-dose activity change, negative = inhibition, usual class: inhibitors. actives 1.2% (n = 300,000); calls by dose curve; tested in HEK293 cells; note: potency is the fitted concentration of half-maximal effect; nearly all actives have a fitted effect of over 50% in size
HCMV inh: inhibitors of human cytomegalovirus; activity change, negative = inhibition, % at 57.5 µM; AID 1259415; HFF cells, HCMV-luciferase reporter, 72 h; hits give low values; actives 4.5% (n = 410,000); in the data active = activity change below about -60%; inconclusive = no clear call, values can overlap the other calls; inactive = above about -39%
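Human foreskin fibroblasts infected with luciferase-reporter HCMV at MOI 1 PFU/cell, compounds at two doses. Luciferase measured 72 h post infection; normalized to buffer-only basal and Salinomycin (10uM) controls.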
Vaccinia mCherry: vaccinia inhibition (mCherry reporter). Vaccinia virus mCherry reporter infection, fluorescence. Potency, µM (highest dose often 36.5 µM), inactives show top-dose activity change, negative = inhibition, hits mostly inhibitors. actives 0.63% (n = 310,000). AID 720579; calls by dose curve; tested in A549 cells; note: potency is the fitted concentration of half-maximal effect; nearly all actives have a fitted effect of over 35% in size
VACV Venus inh: inhibitors of vaccinia virus (Venus reporter) | Vaccinia virus Venus reporter expression, fluorescence | Potency, µM (titrated, usually from 36.5 µM), for the others: at the top dose activity change, negative = inhibition, actives largely listed as inhibitors | actives 0.46% (n = 330,000) | AID 720580; calls by dose curve; tested in A549 cells; note: potency is the fitted concentration of half-maximal effect; nearly all actives have a fitted effect of over 30% in size
FMDV inh: foot and mouth disease virus antiviral activity | Potency, µM (series often up to 57.9 µM), inactives show top-dose activity change, negative = inhibition, most hits filed as inhibitors | AID 1159524 | FMDV antiviral cell-based qHTS | actives 1.2% (n = 410,000); calls by dose curve; tested in HEK293T cells; note: read-out not given here; potency is the fitted concentration of half-maximal effect; nearly all actives have a fitted effect of over 45% in size
Marburg entry inh: blocks Marburg virus binding to or entry into cells. Marburg virus pseudotyped entry inhibition, cell reporter. Potency, µM (top dose mostly 37.8 µM), for the others: at the highest dose activity change, negative = inhibition, usual class: inhibitors. actives 1.8% (n = 300,000); calls by dose curve; tested in HEK293 cells; note: potency is the fitted concentration of half-maximal effect
Active calls of the source: *; i = inactive; u = inconclusive; x = no result shown; ! = not active in a repeat; [ ] = remark or other dose. In the library only some 6.5% were active in any assay of this set; here they are far more common. % is set by controls: 0 for no effect and ±100 for the full control effect.

SMILES	LASV entry inh	HCMV inh	Vaccinia mCherry	VACV Venus inh	FMDV inh	Marburg entry inh
CCC(C)NC(=O)CN(c1ccc(OC)cc1)S(=O)(=O)c1ccccc1 (centres undefined)	17.6%	-9.6	i	-6.3%	-5.1%	u
CCOC(=O)C1(CCc2ccccc2)CCN(Cc2ccc(C(=O)OC)cc2)CC1	x	-10.4	x	x	u	x
Cc1nc2ccc(Cl)cc2c(-c2ccccc2)c1C(=O)N(C)C	x	-3.5	x	x	2.8%	x
COc1ccc(C(=O)C(CN2CCOCC2)c2ccccc2)cc1F (centres undefined)	u	-104.6*	10µM*	12.6µM*	u	8.91µM*
COC(=O)C1CCCCN1Cc1ccc2c(c1)CN(C(=O)c1ccc(C)s1)CCO2 (centres undefined)	x	x	-4.5%	3.8%	-0.4%	x
O=C(NCCc1ccccn1)c1cnn(-c2ncc3c(n2)-c2ccccc2CC3)c1C1CC1	x	x	-28.0%	-21.7%	-27.5%	x
O=C(c1cccc(F)c1)N1CCC[C@@]2(CCN(c3ccccc3)C2)C1	x	x	x	x	-22.4%	x
Nc1[nH]c(C(=O)c2ccc(Br)cc2)c(-c2ccccn2)c1C(=O)NCCc1c[nH]c2ccccc12	x	-16.8	x	x	x	x
COc1cc(/C=C(\C#N)C(=O)N2CCOCC2)cc(Br)c1O	11.0%	-9.6	x	x	0.4%	u
COc1ccccc1NS(=O)(=O)c1cccc(NC(=O)c2ccc3ccccc3n2)c1	u	-79.5*	u	-18.2%	16.3%	u
Cn1c(C(=O)N2CCCC(C(=O)NCCc3ccccc3)C2)cc2sccc21 (centres undefined)	u	-97.3*	-1.7%	-15.7%	x	u
Cc1cc(N=NC(=O)c2ccccc2O)c2ccccc2c1O	-20.8%	-72.7*	x	x	-18.2%	u
Nc1ncnc2c1ncn2[C@@H]1O[C@H](CO)[C@@H](O)[C@H]1O	11.3%	52.0	-12.3%	0.4%	-22.3%	17.2%
COc1ccc(C2=NN(C(=O)c3cccs3)C(c3ccccc3O)C2)cc1 (centres undefined)	x	-94.8*	u	u	-10.9%	x
COc1ccc(/C=C2\SC(=O)N(CCCC(=O)Nc3cc(Cl)ccc3C(=O)O)C2=O)cc1	0.398µM*	-92.9*	i	-1.8%	0.282µM*	1.26µM*
O=C(COC(=O)C1(c2ccc(F)cc2)CCCC1)NCc1ccc2c(c1)OCO2	-1.5%	-60.4*	x	x	39.8µM*	u
S=C(NCCCc1cnc[nH]1)NCCCN(Cc1ccc(Cl)cc1)c1ncc(Br)cn1	x	x	-25.0%	u	x	x
CCCCc1ccc(NC(=O)c2ccc(NS(C)(=O)=O)cc2)cc1	u	33.3	i	-9.3%	-0.2%	6.2%
O=S(=O)(NCC(c1ccco1)N1CCN(c2ccc(F)cc2)CC1)c1ccc2c(c1)OCCO2 (centres undefined)	u	-74.8*	u	-19.6%	-38.6%	u
C/C(=N\NC(=O)c1cccc2ccccc12)c1ccccn1	7.94µM*	-96.2*	u	-10.3%	-6.0%	u
COc1ccccc1CC(=O)Nc1ccc([N+](=O)[O-])cc1O	6.31µM*	u	u	-26.4%	u	u
O=C(NC[C@@H]1CCCN2CCCC[C@H]12)c1cnn(-c2nccc(-c3cc4ccccc4o3)n2)c1C1CC1	x	x	-22.2%	-11.8%	-7.4%	x
CCCN(CC(=O)Nc1ccc(F)c(F)c1F)CC(=O)Nc1c(C)n(C)n(-c2ccccc2)c1=O	4.4%	-68.8*	-12.8%	-10.9%	u	21.2%
Cn1c(CCN2CCN(c3ccccn3)CC2)nc2cc(NC(=O)COc3ccc(Cl)cc3)ccc21	x	-97.1*	x	x	11.2µM*	x
COC(=O)c1c(OCc2ccccn2)cc(=O)n2c1CCN(C(=O)c1cc(C(C)C)nn1C)CC2	x	x	i	0.0%	0.7%	x
SMILES	LASV entry inh	HCMV inh	Vaccinia mCherry	VACV Venus inh	FMDV inh	Marburg entry inh
CCOc1ccc(N(CC(=O)NC2CCCCC2)C(=O)CCCC(=O)Nc2ccccn2)cc1	10µM*	22.5	i	-26.5%	42.9%	-0.9%[46.1 µM]
COC(=O)[C@@H](c1ccccc1Cl)N1CCc2sccc2C1	x	x	-4.7%	-17.4%	-22.0%	x
Cc1nc2ccccn2c1C(=O)CSc1ccc(Cl)cc1Cl	0.1%	-34.9	x	x	-12.8%	2.8%
CCC(=NCc1ccco1)c1c(O)n(-c2ccccc2)c(=O)[nH]c1=O	u	35.5	x	-10.7%	-20.3%	12.9%
Cc1nc(N/N=C/c2cccc([N+](=O)[O-])c2)cc(N2CCCCC2)n1	x	34.4	-23.1%	-18.1%	0.0%	x
O=[N+]([O-])c1ccc(-c2cn3ccccc3n2)cc1	x	-64.7*	x	x	9.7%	x
CC(C)(C(=O)NCc1ccccc1)n1cc(NC(=O)c2ccc3c(c2)OCO3)cn1	x	51.8	x	x	x	x
O=C(Nc1ccccc1N1CCN(C(=O)c2ccccc2)CC1)c1cc2ccccc2o1	11.3%	19.3	-8.1%	-5.1%	u	u
Oc1c(C(Nc2cccnc2)c2ccc(C(F)(F)F)cc2)ccc2cccnc12 (centres undefined)	x	x	8.91µM*	u	x	x
Nc1c(Cl)cc(-c2cn(CCC(=O)O)c(=O)cn2)cc1Cl	x	22.2	x	x	x	x
N#CCCN1CCN(C(=S)c2ccc(-c3ccc(Cl)c(Cl)c3)o2)CC1	20µM*	6.9	x	u	7.1%	14.1µM*
Cc1cccc(CN2C(=O)c3ccccc3Sc3ccc(C(=O)NCCCN4CCOCC4)cc32)c1	-13.1%[46.1 µM]	-63.6*!	-22.8%	-13.9%	-10.5%	x
Cc1ccc(CC(=O)Nc2nc3c(s2)CCCC3)cc1	u	-72.5*	8.91µM*	-6.1%	25.0%	u
C[C@@H]1CC2[C@@H]3CC[C@H]4CC(=O)CC[C@]4(C)C3=CC[C@]2(C)[C@@]1(O)C(=O)CO (some centres undefined)	-22.5%	-100.9*	-14.4%	-6.9%	u	-16.4%
O=c1[nH][nH]c2c(N=Cc3ccccc3O)ccc(F)c12	u	x	-16.9%	-1.9%	-21.1%	u
Cc1nn(C)c2c1c(-c1ccccc1)cc(=O)n2CC(=O)NC(C)c1ccccc1 (centres undefined)	-10.0%[46.1 µM]	3.0	0.5%	4.3%	-16.9%	x
CCOc1ccc(-c2cc3nc(C4CCN(C(=O)OC(C)(C)C)CC4)c(C(=O)Nc4ccc(C)c(F)c4)cn3n2)cc1	17.9%[46.1 µM]	-93.1*	-8.4%	-11.9%	0.4%	u
O=S(=O)(NCCSc1nnnn1-c1ccccc1)c1ccc(F)cc1	-22.9%[46.1 µM]	-60.5*	-7.2%	-7.6%	-6.4%	-17.3%[46.1 µM]
O=C(Cn1ncn2cccc2c1=O)N1CCCCC1	4.5%	-17.6	x	-12.0%	-11.1%	19.2%
Cc1c(C(=O)Nc2cccc(C(F)(F)F)c2)sc2nc3n(c(=O)c12)CCCC3	18.3%[46.1 µM]	-16.1	-24.2%	-20.6%	17.8µM*	x
Cc1ccc2[nH]c3c(c2c1)CN(C(=O)CN1C[C@@H](C)O[C@@H](C)C1)CC3	x	x	x	x	x	6.5%
COc1ccc(C2CC(c3ccc(Br)cc3)=NN2C(=O)CCC(=O)O)cc1OC (centres undefined)	-19.7%[46.1 µM]	-7.6	i	-12.5%	-9.3%	-6.0%[46.1 µM]
COc1ccc(C2(c3ccc(OC)cc3)NC(=O)N(CC(=O)Nc3ccc(C(=O)N(C)C)cc3)C2=O)cc1	-13.6%	-66.1*	-13.3%	-8.5%	-16.8%	18.2%
